In PubChem BioAssay (NCATS):
Inconclusive results are not listed. Active and inactive are the calls of the source. Calls follow the shape of the dose curve; as a rule, active = well fitted curve in the direction sought with a large enough effect; inconclusive = small, poorly fitted or top-dose-only effect, or another doubt; inactive = no such curve, though single readings can be large; an effect the other way counts as inactive or inconclusive.

How the values were obtained:
[1] = P-glycoprotein substrates identified in KB-8-5-11 adenocarcinoma cell line, qHTS therapeutic library screen (AID 1346987); also: series mostly up to about 44 µM; nearly all actives have a fitted effect of over 65% in size
Method in brief: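 KB-8-5-11: colchicine-selected sub-line of KB-3-1 over-expressing P-gp; assay medium lacked colchicine. 72 h drug exposure at 37 degree C, CellTiter-Glo.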

[2] = Primary qHTS for inhibitors of nuclear receptor binding SET domain protein 2 (NSD2) in an isogenic RCH-ACV NSD2 p.E1099K mutant (9B) (AID 1645876); also: nearly all actives have a fitted effect of over 70% in size
[3] = Primary qHTS for inhibitors of nuclear receptor binding SET domain protein 2 (NSD2) in an RCH-ACV wild type WT cells (2C) (AID 1645877); also: nearly all actives have a fitted effect of over 70% in size
[4] = target: Glutathione peroxidase 1 (Homo sapiens) (UniProt P07203); test: Primary qHTS Assay for Inhibitors of Recombinant Selenoprotein Glutathione Peroxidase 1 (GPX1) (AID 1845191); also: nearly all actives have a fitted effect of over 65% in size
Sequence of Glutathione peroxidase 1 (Homo sapiens) (P07203 whole entry, looked up): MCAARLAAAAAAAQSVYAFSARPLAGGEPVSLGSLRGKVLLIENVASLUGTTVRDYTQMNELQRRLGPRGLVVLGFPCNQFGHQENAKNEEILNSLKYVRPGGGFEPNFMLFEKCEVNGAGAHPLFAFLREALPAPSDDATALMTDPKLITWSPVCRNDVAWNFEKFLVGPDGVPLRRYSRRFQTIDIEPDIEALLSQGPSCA
Method in brief: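 10 nM GPX1 + cpd, 30 min RT; start w/ 1 mM GSH, 0.5 mM cumene hydroperoxide, 0.5 mM NADPH, 100 nM GR, 0.01% BSA; buffer 50 mM Tris-HCl pH 7.5, 2 mM EDTA, 150 mM NaCl; Fl 340/450, 0 & 15 min.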

Measured: Potency

O=C(O)c1c[nH]c2c(ccc3ccccc32)c1=O
inactive: all assays above
